Source: ChEMBL document CHEMBL1961873, “Compounds: GSK PKIS; Assays: Nanosyn kinase panel” (2012)
Where “and” joins values, the source holds several entries; their conditions need not be identical. Identical values can stand only once.

Experiments:
[1] = molecular target: Mitogen-activated protein kinase 3 (Homo sapiens) (UniProt P27361); conditions: at 1 µM;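 also: values are mean percent inhibition of MAPK3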
[2] = molecular target: SRSF protein kinase 3 (Homo sapiens) (UniProt Q9UPE1); conditions: at 0.1 µM
Chain of SRSF protein kinase 3 (Homo sapiens) (Q9UPE1 whole entry): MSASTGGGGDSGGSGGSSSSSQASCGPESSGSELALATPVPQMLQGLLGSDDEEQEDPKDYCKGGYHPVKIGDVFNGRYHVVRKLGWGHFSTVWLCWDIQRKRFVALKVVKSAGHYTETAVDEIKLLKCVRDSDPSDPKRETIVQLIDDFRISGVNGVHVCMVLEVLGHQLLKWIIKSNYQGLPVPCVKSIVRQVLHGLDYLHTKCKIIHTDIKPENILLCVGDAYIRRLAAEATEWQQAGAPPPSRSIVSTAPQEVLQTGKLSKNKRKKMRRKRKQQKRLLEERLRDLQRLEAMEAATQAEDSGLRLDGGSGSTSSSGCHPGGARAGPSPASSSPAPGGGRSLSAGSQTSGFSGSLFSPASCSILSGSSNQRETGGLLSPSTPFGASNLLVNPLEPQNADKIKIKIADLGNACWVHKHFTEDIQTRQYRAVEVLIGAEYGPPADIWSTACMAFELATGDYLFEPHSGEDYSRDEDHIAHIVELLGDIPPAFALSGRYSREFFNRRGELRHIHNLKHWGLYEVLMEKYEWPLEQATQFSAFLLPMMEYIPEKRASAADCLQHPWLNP

[3] = molecular target: SRSF protein kinase 3 (Homo sapiens) (UniProt Q9UPE1); conditions: at 1 µM
[4] = molecular target: Mitogen-activated protein kinase 14 (Homo sapiens) (UniProt Q16539); conditions: at 0.1 µM
Chain of Mitogen-activated protein kinase 14 (Homo sapiens) (Q16539 whole entry): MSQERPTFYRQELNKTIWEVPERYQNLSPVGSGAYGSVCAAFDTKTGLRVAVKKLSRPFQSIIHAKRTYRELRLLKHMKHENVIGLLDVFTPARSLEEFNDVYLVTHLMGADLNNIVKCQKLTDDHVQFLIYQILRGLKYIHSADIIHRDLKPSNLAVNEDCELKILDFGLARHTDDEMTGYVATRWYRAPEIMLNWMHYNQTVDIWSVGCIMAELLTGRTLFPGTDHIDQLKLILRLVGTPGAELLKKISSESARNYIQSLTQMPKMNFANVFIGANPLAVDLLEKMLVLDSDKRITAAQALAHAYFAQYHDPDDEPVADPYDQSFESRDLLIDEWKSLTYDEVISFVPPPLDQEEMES

[5] = molecular target: Mitogen-activated protein kinase 14 (Homo sapiens) (UniProt Q16539); conditions: at 1 µM
[6] = molecular target: Mitogen-activated protein kinase 11 (Homo sapiens) (UniProt Q15759); conditions: at 0.1 µM
Chain of Mitogen-activated protein kinase 11 (Homo sapiens) (Q15759 whole entry): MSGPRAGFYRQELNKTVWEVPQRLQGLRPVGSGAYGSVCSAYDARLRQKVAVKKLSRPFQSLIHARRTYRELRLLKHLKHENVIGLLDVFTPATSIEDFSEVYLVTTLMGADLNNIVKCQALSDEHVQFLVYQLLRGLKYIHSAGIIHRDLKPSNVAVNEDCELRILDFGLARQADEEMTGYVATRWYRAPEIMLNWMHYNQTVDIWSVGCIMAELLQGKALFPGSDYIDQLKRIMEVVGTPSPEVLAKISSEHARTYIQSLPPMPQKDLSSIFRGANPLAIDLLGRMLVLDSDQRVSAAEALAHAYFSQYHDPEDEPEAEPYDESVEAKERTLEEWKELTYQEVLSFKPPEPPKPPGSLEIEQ

[7] = molecular target: Mitogen-activated protein kinase 11 (Homo sapiens) (UniProt Q15759); conditions: at 1 µM
[8] = molecular target: T1, Mitogen-activated protein kinase 13 (Homo sapiens) (UniProt O15264); conditions: at 0.1 µM
T1 sequence (whole entry): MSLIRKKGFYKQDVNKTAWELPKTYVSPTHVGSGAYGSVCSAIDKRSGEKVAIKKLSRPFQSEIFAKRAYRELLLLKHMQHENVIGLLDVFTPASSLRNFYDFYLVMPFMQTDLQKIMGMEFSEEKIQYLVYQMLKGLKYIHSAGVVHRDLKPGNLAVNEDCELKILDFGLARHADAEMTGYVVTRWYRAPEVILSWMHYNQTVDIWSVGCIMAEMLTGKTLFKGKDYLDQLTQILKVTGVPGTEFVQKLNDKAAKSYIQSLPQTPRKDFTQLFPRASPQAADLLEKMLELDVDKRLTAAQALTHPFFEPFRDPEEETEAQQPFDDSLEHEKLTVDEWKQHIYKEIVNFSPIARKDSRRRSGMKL

[9] = molecular target: T1, Mitogen-activated protein kinase 13 (Homo sapiens); conditions: at 1 µM
[10] = molecular target: T2, Mitogen-activated protein kinase 12 (Homo sapiens) (UniProt P53778); conditions: at 0.1 µM
T2 sequence (whole entry): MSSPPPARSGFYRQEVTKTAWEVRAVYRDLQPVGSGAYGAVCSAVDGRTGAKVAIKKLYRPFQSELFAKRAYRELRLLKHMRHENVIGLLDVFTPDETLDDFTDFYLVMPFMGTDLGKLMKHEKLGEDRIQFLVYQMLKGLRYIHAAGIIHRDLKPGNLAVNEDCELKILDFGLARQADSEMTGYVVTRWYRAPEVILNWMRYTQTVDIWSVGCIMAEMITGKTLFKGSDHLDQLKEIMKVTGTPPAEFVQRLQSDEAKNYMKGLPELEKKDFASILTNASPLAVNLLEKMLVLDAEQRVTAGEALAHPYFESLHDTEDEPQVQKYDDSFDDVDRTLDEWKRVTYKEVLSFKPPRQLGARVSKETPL

[11] = molecular target: T2, Mitogen-activated protein kinase 12 (Homo sapiens); conditions: at 1 µM
[12] = molecular target: SRSF protein kinase 1 (Homo sapiens) (UniProt Q96SB4); conditions: at 0.1 µM
Chain of SRSF protein kinase 1 (Homo sapiens) (Q96SB4 whole entry, canonical isoform): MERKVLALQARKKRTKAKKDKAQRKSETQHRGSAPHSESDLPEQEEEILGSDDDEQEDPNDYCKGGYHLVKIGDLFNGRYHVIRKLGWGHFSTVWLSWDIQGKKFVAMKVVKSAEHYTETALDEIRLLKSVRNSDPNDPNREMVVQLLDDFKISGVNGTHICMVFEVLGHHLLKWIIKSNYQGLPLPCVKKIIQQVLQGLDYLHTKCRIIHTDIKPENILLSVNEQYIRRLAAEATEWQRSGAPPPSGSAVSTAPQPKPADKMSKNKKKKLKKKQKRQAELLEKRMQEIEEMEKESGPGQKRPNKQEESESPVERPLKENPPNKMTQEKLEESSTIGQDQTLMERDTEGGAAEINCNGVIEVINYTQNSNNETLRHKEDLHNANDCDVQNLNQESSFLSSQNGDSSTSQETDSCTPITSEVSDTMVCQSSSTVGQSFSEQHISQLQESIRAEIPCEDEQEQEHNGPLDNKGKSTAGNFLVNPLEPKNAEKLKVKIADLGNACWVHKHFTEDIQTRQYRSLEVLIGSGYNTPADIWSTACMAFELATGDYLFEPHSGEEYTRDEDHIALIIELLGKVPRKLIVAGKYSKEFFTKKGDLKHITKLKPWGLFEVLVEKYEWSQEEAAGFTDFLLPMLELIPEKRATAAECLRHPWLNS

[13] = molecular target: SRSF protein kinase 1 (Homo sapiens) (UniProt Q96SB4); conditions: at 1 µM
[14] = molecular target: Phosphatidylinositol 4,5-bisphosphate 3-kinase catalytic subunit alpha isoform (Homo sapiens) (UniProt P42336); conditions: at 0.1 µM
Chain of Phosphatidylinositol 4,5-bisphosphate 3-kinase catalytic subunit alpha isoform (Homo sapiens) (P42336 whole entry, canonical isoform): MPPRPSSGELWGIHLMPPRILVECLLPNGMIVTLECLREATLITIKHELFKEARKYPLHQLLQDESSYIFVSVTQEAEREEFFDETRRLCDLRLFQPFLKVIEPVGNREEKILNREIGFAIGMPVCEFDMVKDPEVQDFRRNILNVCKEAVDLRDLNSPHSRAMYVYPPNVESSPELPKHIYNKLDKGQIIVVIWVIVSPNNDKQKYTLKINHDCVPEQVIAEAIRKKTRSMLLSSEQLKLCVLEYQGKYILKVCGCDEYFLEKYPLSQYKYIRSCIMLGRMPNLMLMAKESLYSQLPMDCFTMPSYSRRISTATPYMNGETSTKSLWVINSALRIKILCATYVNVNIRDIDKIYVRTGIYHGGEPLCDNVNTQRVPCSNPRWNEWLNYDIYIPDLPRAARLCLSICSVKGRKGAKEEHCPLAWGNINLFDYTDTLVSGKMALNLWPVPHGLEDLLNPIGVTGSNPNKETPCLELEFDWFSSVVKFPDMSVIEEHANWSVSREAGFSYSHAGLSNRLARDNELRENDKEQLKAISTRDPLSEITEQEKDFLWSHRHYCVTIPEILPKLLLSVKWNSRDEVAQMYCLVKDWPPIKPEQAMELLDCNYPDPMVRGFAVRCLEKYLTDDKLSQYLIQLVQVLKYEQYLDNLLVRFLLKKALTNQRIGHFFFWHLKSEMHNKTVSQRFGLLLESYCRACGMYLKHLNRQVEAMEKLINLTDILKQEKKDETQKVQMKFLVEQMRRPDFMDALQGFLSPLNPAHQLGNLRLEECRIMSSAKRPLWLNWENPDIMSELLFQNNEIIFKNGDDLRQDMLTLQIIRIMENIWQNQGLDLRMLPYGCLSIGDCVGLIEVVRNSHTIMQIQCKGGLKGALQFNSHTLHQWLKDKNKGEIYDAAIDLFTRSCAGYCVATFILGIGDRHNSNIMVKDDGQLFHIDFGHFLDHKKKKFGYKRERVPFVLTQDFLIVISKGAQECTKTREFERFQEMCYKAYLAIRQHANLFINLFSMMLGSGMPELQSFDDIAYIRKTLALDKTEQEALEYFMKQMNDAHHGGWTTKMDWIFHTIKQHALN

[15] = molecular target: Phosphatidylinositol 4,5-bisphosphate 3-kinase catalytic subunit alpha isoform (Homo sapiens) (UniProt P42336); conditions: at 1 µM
[16] = molecular target: T3, Phosphatidylinositol 4,5-bisphosphate 3-kinase catalytic subunit delta isoform (Homo sapiens) (UniProt O00329); conditions: at 0.1 µM
T3 sequence (whole entry): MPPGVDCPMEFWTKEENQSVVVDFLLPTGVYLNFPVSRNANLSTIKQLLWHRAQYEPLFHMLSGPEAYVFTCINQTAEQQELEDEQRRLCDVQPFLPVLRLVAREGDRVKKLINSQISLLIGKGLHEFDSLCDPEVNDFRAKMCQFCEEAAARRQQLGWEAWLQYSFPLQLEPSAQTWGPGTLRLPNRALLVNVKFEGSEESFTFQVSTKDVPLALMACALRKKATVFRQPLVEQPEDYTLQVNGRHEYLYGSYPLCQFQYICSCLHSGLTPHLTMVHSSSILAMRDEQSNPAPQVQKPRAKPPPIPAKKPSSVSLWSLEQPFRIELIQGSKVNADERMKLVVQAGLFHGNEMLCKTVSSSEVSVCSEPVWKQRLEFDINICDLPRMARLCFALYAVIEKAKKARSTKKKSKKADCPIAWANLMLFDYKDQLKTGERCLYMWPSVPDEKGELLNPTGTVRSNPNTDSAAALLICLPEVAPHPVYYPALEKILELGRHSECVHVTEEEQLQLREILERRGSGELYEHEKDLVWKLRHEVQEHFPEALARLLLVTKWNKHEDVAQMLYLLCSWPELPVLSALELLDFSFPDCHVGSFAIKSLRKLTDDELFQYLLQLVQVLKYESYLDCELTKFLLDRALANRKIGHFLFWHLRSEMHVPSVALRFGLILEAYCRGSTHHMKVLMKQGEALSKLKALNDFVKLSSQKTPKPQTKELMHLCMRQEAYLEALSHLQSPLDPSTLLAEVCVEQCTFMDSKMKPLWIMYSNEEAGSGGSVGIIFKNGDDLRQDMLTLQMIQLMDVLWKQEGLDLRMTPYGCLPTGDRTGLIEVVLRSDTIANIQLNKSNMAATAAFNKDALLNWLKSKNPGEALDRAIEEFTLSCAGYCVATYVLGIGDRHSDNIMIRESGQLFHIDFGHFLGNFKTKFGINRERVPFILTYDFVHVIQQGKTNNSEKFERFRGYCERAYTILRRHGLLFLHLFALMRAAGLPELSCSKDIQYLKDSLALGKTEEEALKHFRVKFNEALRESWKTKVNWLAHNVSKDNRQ

[17] = molecular target: T3, Phosphatidylinositol 4,5-bisphosphate 3-kinase catalytic subunit delta isoform (Homo sapiens); conditions: at 1 µM
[18] = molecular target: Phosphatidylinositol 4-kinase beta (Homo sapiens) (UniProt Q9UBF8); conditions: at 0.1 µM
Chain of Phosphatidylinositol 4-kinase beta (Homo sapiens) (Q9UBF8 2-816 limits assumed): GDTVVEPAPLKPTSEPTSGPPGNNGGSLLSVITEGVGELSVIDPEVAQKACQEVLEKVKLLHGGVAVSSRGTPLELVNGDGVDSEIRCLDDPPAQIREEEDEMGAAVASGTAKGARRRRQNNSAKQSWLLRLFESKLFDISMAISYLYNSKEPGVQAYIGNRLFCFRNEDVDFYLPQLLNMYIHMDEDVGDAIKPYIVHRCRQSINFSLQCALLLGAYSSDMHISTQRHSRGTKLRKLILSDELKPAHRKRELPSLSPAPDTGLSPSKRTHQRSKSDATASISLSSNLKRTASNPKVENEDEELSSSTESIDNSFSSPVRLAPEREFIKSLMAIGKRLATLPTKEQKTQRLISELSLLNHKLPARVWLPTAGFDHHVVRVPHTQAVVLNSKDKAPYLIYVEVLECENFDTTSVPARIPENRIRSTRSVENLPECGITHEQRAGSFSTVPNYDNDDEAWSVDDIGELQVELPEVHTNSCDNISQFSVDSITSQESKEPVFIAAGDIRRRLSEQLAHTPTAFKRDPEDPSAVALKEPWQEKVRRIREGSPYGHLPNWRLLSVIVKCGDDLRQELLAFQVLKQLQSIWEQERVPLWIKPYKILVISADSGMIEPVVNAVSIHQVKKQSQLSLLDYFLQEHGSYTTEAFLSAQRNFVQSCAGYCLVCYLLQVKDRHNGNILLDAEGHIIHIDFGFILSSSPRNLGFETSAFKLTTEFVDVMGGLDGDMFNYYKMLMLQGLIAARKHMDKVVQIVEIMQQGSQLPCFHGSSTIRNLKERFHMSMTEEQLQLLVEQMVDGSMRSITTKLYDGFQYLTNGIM

[19] = molecular target: Phosphatidylinositol 4-kinase beta (Homo sapiens) (UniProt Q9UBF8); conditions: at 1 µM
[20] = molecular target: Sphingosine kinase 1 (Homo sapiens) (UniProt Q9NYA1); conditions: at 0.1 µM;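 also: mean percent inhibition of SPHK1 activity, measured within the GSK PKIS screening panel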
Chain of Sphingosine kinase 1 (Homo sapiens) (Q9NYA1 whole entry): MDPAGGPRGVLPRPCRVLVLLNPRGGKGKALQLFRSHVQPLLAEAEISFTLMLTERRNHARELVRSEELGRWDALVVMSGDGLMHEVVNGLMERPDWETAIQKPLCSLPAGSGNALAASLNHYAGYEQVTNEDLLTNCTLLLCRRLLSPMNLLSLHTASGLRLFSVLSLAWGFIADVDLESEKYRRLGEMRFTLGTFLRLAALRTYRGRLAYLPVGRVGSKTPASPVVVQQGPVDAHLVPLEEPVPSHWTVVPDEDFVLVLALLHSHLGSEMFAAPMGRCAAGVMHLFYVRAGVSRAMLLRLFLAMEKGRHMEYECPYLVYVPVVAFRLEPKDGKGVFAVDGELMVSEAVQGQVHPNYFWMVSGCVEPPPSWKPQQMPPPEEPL

Chain of Mitogen-activated protein kinase 3 (Homo sapiens) (P27361 whole entry): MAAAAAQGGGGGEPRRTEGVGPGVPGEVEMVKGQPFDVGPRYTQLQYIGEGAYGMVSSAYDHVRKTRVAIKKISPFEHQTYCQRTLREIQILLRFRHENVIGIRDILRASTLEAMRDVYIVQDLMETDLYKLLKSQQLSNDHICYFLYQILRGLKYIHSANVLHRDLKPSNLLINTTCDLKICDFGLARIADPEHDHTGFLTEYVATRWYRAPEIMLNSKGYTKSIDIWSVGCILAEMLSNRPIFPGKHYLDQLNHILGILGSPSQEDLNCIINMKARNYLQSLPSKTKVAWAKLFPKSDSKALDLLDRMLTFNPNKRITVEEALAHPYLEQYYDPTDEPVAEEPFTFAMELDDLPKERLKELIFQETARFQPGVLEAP

| Compound | inhibition [1] | inhibition [2] | inhibition [3] | inhibition [4] | inhibition [5] | inhibition [6] | inhibition [7] | inhibition [8] | inhibition [9] | inhibition [10] | inhibition [11] | inhibition [12] | inhibition [13] | inhibition [14] | inhibition [15] | inhibition [16] | inhibition [17] | inhibition [18] | inhibition [19] | inhibition [20] |
| --- | --- | --- | --- | --- | --- | --- | --- | --- | --- | --- | --- | --- | --- | --- | --- | --- | --- | --- | --- | --- |
| COc1cc(N2CCN(C(C)C)CC2)ccc1Nc1nc(Nc2cccc3ncccc23)c2cc[nH]c2n1 | 0.21% | -0.27% | 1.83% | 1.44% | 2.03% | -0.29% | 0.54% | -1.75% | -2.15% | -0.18% | -0.51% | -1.39% | -1.2% | -0.92% | 1.96% | -1.65% | 4.18% | 5.9% | -2.85% | 0% |
| CC1(C)CC(n2cnc(-c3ccc(F)cc3)c2-c2ccnc(N)n2)CC(C)(C)N1 | 1.92% | -0.06% | -1.33% | 64.5% | 77.6% | 13.6% | 55.7% | 1.83% | 1.42% | 0.38% | 2.44% | 0.72% | -1.12% | 4.34% | 4.5% | 5.71% | 6.91% | 0.64% | -1.54% | 1.98% |
| Fc1ccc(Nc2nccc(-c3c(-c4ccc(C(F)(F)F)cc4)nn4ncccc34)n2)cc1F | -0.07% | 0.64% | 0.08% | 1.53% | 8.46% | 1.28% | 3.29% | -4.93% | 4.25% | 5.22% | 2.9% | -0.59% | -3.45% | 3.44% | 3.77% | 1.05% | 2.86% | -3.81% | -1.62% | 0.46% |
| CS(=O)(=O)CCNCc1ccc(-c2ccc3ncnc(Nc4ccc(OCc5cccc(C(F)(F)F)c5)cc4)c3c2)o1 | 5% | -2.18% | -0.47% | 11.9% | 13.9% | 1.8% | 5.06% | 5.4% | 5.66% | 3.43% | 6.4% | -2% | -2.32% | 4.42% | 4.38% | 0.9% | 1.81% | 0.98% | -0.43% | 1.49% |
| COc1ccccc1-c1cc(/C=C2\C(=O)Nc3ncc(Br)cc32)cc(Br)c1O | 2.3% | 0.86% | -0.04% | 2.73% | 11.3% | 5.59% | 5.73% | 0.15% | 9.18% | 2.49% | 4.01% | -2.27% | -5.25% | 8.24% | 18.6% | 7.45% | 13.9% | -5.01% | 7.13% | 0.8% |
| COc1ccc2ncn(-c3cc(O[C@H](C)c4ccccc4C(F)(F)F)c(C(N)=O)s3)c2c1 | 0.26% | -1.14% | -0.79% | -5.71% | 0.3% | -0.35% | 0.3% | -0.27% | -1.08% | 0.21% | -0.21% | -0.66% | -1.2% | 0.29% | 4.81% | 2.14% | 12.2% | -1.47% | 1.85% | -1.01% |
| CCS(=O)(=O)c1ccc(OC)c(Nc2ncc(-c3cccc(F)c3)o2)c1 | 5.09% | -2.3% | 0.15% | 13.4% | 14.9% | 4.8% | 7.52% | 5.58% | 5.36% | 3.31% | 4.78% | -0.63% | 0.45% | 5.95% | 5.75% | 2.23% | 4.91% | 0.49% | -1.64% | -1.2% |
| COC(=O)Nc1nc2cc(Oc3ccc(NC(=O)Nc4ccccc4)cc3)ccc2[nH]1 | 4.97% | -2.65% | 1.09% | 1.53% | 6.62% | 3.05% | 8.13% | -0.27% | 1.34% | 3.43% | 1.26% | -2.23% | -0.94% | 3.19% | 0% | 0.3% | 0.14% | 3.09% | 2.26% | -0.55% |
| FC(F)(F)CNc1nccc(-c2cnn3ncccc23)n1 | 2.69% | -4.16% | -0.66% | 6.27% | 5.78% | 3.94% | 6.08% | 2.13% | 2.49% | 1.83% | 4.71% | -3.11% | -3.13% | 2.55% | 3.51% | 0.99% | 2.05% | 2.04% | 5.22% | -2.3% |
| COc1cc(Nc2ncc(-c3ccccc3)o2)cc(OC)c1 | 5.68% | -1.19% | 1.14% | 6.3% | 5.68% | 2.87% | 5.59% | 5.24% | 4.13% | 3.61% | 3.94% | -2.65% | -2% | 8.32% | 6.87% | 5.4% | 5.83% | 0.33% | 3.11% | 2.1% |
| Nc1nonc1-c1nc2cnccc2n1C1CC1 | 4.99% and 3.59% | -0.3% and -0.76% | -1.03% and 0.65% | 9.91% and 3.52% | 9.15% and 7.62% | 3.95% and 1.62% | 6.89% and 0.76% | 3.43% and 4.51% | 6.86% and 5.08% | 3.64% and 2.61% | 3.34% and 3.65% | -1.33% and -0.52% | -1.72% and -0.89% | 2.95% and 6.82% | 3.77% and 8% | 1.84% and 8.17% | 2.3% and 9.78% | 0.74% and 1.33% | -6.41% and 0.29% | -1.72% and 0.56% |
| CCS(=O)(=O)c1ccc(OC)c(Nc2ncc(-c3cccc(C(C)=O)c3)o2)c1 | 4.06% | 0.96% | 0.97% | 2.16% | 5.09% | 3.95% | 3.42% | -0.9% | 3.45% | -1.65% | 1.14% | -0.6% | 4.89% | 2.7% | 1.8% | 0.22% | -1.96% | 2.44% | -1.58% | 13.1% |
| CS(=O)(=O)Nc1ccc(-c2ccc3c(NC(=O)C4CC4)n[nH]c3c2)cc1 | 3.17% | 1.14% | -1.76% | 2.35% | 7.21% | 1.53% | 0.3% | 3.39% | 4.07% | 1.3% | 2.05% | -1.28% | -3.34% | 2.67% | 4.34% | 0.92% | 1.63% | -0.54% | -0.98% | 2.34% |
